Among all 330,000 compounds or so, about 1,900 (0.58%) were called active. Another 4% or so got no clear call; they are omitted. Cut-off read from the data, not from the text of the source: inconclusive = inhibition above about 70% without an active follow-up result; inactive = below that. The list is a sample of the results. Potency and affinity values are given separately.
test: M. tuberculosis growth inhibition, HTS (AID 449762);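 note: bacterial growth assessed after seven days of incubation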; settings: M. tuberculosis H37Rv growth inhibition, 7H9 media; at 25 µM; active compounds read high

Row | SMILES | inhibition
1 | COc1ccc(C(=O)CCN2CCc3cc(OC)c(OC)cc3C2)cc1 | 68.3% (inactive)
2 | COc1cc2c(cc1OC)CN(CCOc1ccc(Br)cc1)CC2 | -0.08% (inactive)
3 | COc1cc(OC)cc(C(=O)N[C@H](C(=O)OCC(=O)c2c[nH]c3ccccc23)C(C)C)c1 | -5.93% (inactive)
4 | C=C1SC(Nc2c(C)cc(C)cc2C)=NC12CCCCC2 | 4.72% (inactive)
5 | Cc1cc(C)n(Cc2ccc(C(=O)NN)o2)n1 | -3.98% (inactive)
6 | CCOC(=O)C1CCN(c2nc(C)nc3c2oc2ccccc23)CC1 | 13.6% (inactive)
7 | Cc1nc(N2CCOCC2)c2oc3ccccc3c2n1 | -22.1% (inactive)
8 | CCOc1ccc(C2CC(c3ccc(CC)cc3)Nc3nc(N)nn32)cc1 (stereo unspecified) | 53.9% (inactive)
9 | CCCCc1nc2cc(C(=O)NCc3nccn3CC)ccc2o1 | -0.01% (inactive)
10 | O=C(NC(=S)NCCO)c1sc2ccccc2c1Cl | -1.03% (inactive)
11 | O=C(NNC(=S)NC1CCCCC1)c1sc2ccccc2c1Cl | 4.12% (inactive)
12 | COC(=O)C1CCN(C(=O)COC(=O)c2cc(-c3cccs3)nn2-c2ccccc2)CC1 | 68.6% (inactive)
13 | NC(=O)COC(=O)c1cc(-c2cccs2)nn1-c1ccccc1 | 3.52% (inactive)
14 | O=[P+](Cc1ccccc1)Cc1ccccc1 | 5.56% (inactive)
15 | CCOc1cc2c(cc1OCC)-n1cccc1C(c1ccc(F)cc1)NC2 (stereo unspecified) | 4.18% (inactive)
16 | CCOc1cc2c(cc1OCC)-n1cccc1C(c1ccc(OC)cc1)NC2 (stereo unspecified) | 12.2% (inactive)
17 | CCN1CCN(C(C(=O)NC2CCCCC2)c2ccc(Cl)cc2)CC1 (stereo unspecified) | -6.43% (inactive)
18 | COc1ccc(-c2cc(C)no2)cc1S(=O)(=O)NCCCN1CCN(c2ccccc2)CC1 | 1.94% (inactive)
19 | Cc1cc(-c2ccc(C)c(S(=O)(=O)NCCCN3CCN(c4ccccc4)CC3)c2)on1 | 36.8% (inactive)
20 | c1ccc2c(c1)nc1n2CCS1 | -2.74% (inactive)
21 | COc1cc(C(=O)NNC(=O)c2ccc3ccccc3n2)cc(OC)c1OC | 5.84% (inactive)
22 | COc1cccc(NC(=O)/C=C/c2ccccc2[N+](=O)[O-])c1 | -3.12% (inactive)
23 | CCn1c2ccccc2c2nnc(SCCN3CCCCC3)nc21 | 5.94% (inactive)
24 | CCN(CC)CCSc1nnc2c3ccccc3n(Cc3ccccc3)c2n1 | 3.52% (inactive)

Row | SMILES | inhibition
25 | CCOC(=O)C1(CC2CCCCO2)CCN(Cc2nc3ccccc3nc2C)CC1 (stereo unspecified) | 0.36% (inactive)
26 | CCOC(=O)c1cccc(NC(=O)C2CCN(S(=O)(=O)c3cccs3)CC2)c1 | -3.98% (inactive)
27 | COCCCNC(=O)c1sc2ncnc(N3CCc4ccccc4C3)c2c1C | 22.6% (inactive)
28 | CCN1CCN(C(=O)c2sc3ncnc(N4CCc5ccccc5C4)c3c2C)CC1 | 1.76% (inactive)
29 | O=C(NCCN1CCCCC1)c1ccc2c(c1)OCCO2 | 1.64% (inactive)
30 | O=C(O)CCC(=O)N1CCN(c2nc(-c3ccccc3Cl)c3cc(Br)ccc3n2)CC1 | 8.23% (inactive)
31 | O=C(O)CCCC(=O)N1CCN(c2nc(-c3ccccc3Cl)c3cc(Br)ccc3n2)CC1 | 2.83% (inactive)
32 | Cc1ccc(N(C(=O)c2csnn2)C(C(=O)NC2CCCCC2)c2ccccn2)c(C)c1 (stereo unspecified) | -6.22% (inactive)
33 | COc1cc(CC(=O)O)ccc1OCc1ccccc1 | -4.67% (inactive)
34 | COc1ccc(N(CC(=O)NC2CCCCC2)C(=O)CNC(=O)c2cccs2)cc1OC | -4.95% (inactive)
35 | CCNC(=O)c1ccccc1NC(=O)c1cccc(S(=O)(=O)N2CCOCC2)c1 | 1.29% (inactive)
36 | CC(NC(=O)c1ccccc1Cl)C1CC2CCC1C2 (stereo unspecified) | 4.24% (inactive)
37 | COc1ccc(C(=O)NC(C)C2CC3CCC2C3)c(OC)c1 (stereo unspecified) | 7.27% (inactive)
38 | Cc1ccccc1C(=O)NC(C)C1CC2CCC1C2 (stereo unspecified) | 4.28% (inactive)
39 | COc1ccc(C(=O)NC(C)C2CC3CCC2C3)cc1 (stereo unspecified) | 0.61% (inactive)
40 | Cn1cnnc1SCC(=O)NCCc1ccccc1 | 0.84% (inactive)
41 | COC(=O)CCC(=O)Nc1cccc(Br)c1 | -7.91% (inactive)
42 | CC(C)(C)NC(=O)CSc1ncnc2c1nnn2Cc1ccccc1Cl | 18% (inactive)
43 | COCCCN1C(=O)c2ccc(C(=O)N3CCN(c4ccc(OC)cc4)CC3)cc2C1=O | 0.38% (inactive)
44 | Cc1cc(C)c(-n2nnnc2SCC(=O)c2cc3ccccc3o2)c(C)c1 | -0.74% (inactive)
45 | CCOC(=O)CNC(=O)CSc1nnc(NC(=O)c2ccc3c(c2)OCO3)s1 | -3.99% (inactive)
46 | COC(=O)CSc1nnc(NC(=O)c2ccc3c(c2)OCO3)s1 | 56.1% (inactive)
47 | COc1cccc(N2CCN(C(=O)c3cccn4c(=O)c5c(C)c(C)sc5nc34)CC2)c1 | -1.68% (inactive)
48 | CCOc1ccc(CCNC(=O)COC(=O)c2cc(OC)c(OC)c(OC)c2)cc1OCC | -6.27% (inactive)

Row | SMILES | inhibition
49 | CCc1nnc(NC(=O)c2csc3c2CCC(C)C3)s1 (stereo unspecified) | 0.85% (inactive)
50 | Cc1nnc(NC(=O)c2csc3c2CCC(C)C3)s1 (stereo unspecified) | 6.53% (inactive)
51 | O=C(C1CCCN1S(=O)(=O)c1ccc(Cl)c(Cl)c1)N1CCOCC1 (stereo unspecified) | 1.37% (inactive)
52 | OCC[C@H]1C[C@@H](O)[C@H](O)[C@]2(OCc3ccccc32)O1 | 4.05% (inactive)
53 | CN(C)CCCNC(=S)N(CCN(C)C)Cc1cc2cc3c(cc2[nH]c1=O)OCCO3 | -2.66% (inactive)
54 | CCOc1ccccc1N1CCN(CC(=O)Nc2cc(C)on2)CC1 | -0.33% (inactive)
55 | O=C(Nc1ccccc1O)c1ccccc1O | -2.76% (inactive)
56 | CC(=O)Nc1ccccc1O | -6.49% (inactive)
57 | CCC(=O)c1ccc(OCC(O)CNC2CCCC2)cc1 (stereo unspecified) | -4.31% (inactive)
58 | Cc1ccc(Cn2ncc3c(N4CCN(Cc5ccc(Cl)cc5)CC4)ncnc32)cc1 | 35% (inactive)
59 | Clc1ccc(Cn2ncc3c(N4CCCC4)ncnc32)cc1 | 6.77% (inactive)
60 | COc1ccc(NC(=O)c2c3c(nc4ccccc24)CCC3)cc1 | 2.33% (inactive)
61 | CCCC(O)(CCC)C(=O)NN(C(=O)CCl)c1ccccc1 | 64.3% (inactive)
62 | CCC(O)(CC)C(=O)NN(C(=O)CCl)c1ccccc1 | 64.9% (inactive)
63 | CC(C)(C)NC(=O)C1Cc2ccccc2CN1S(=O)(=O)c1ccc(F)cc1 (stereo unspecified) | -4.99% (inactive)
64 | CC(C)Oc1cccc(C(=O)C2CCCN(Cc3cnc(N4CCOCC4)s3)C2)c1 (stereo unspecified) | 0.96% (inactive)
65 | CCOC(=O)N1CCN(S(=O)(=O)c2ccc(C(=O)N(CCN(CC)CC)c3nc4ccc(C)cc4s3)cc2)CC1 | -2.86% (inactive)
66 | CCN(CC)CCN(C(=O)c1ccc(S(=O)(=O)N2CCCCC2)cc1)c1nc2cc3c(cc2s1)OCO3 | 1.42% (inactive)
67 | CCN(CC)C(=O)N1CCC(NC(=O)c2ccc(C(C)(C)C)cc2)CC1 | 9.36% (inactive)
68 | Cc1cc(NC(=O)CSc2nc3ccccc3s2)no1 | 3.12% (inactive)
69 | Cc1ccc(C=C2C(=O)c3ccccc3C2=O)o1 | -3.84% (inactive)
70 | NS(=O)(=O)c1ccc(-c2ccc(/C=C3\C(=O)Nc4ccccc43)o2)cc1 | -2.7% (inactive)
71 | CC1CN(S(=O)(=O)c2cccc(C(=O)NCCCn3ccnc3)c2)CC(C)O1 (stereo unspecified) | -14.2% (inactive)
72 | CCOC(=O)NC(=O)c1cn(N(C)c2ncc(C(F)(F)F)cc2Cl)c(=O)[nH]c1=O | -2.39% (inactive)

Row | SMILES | inhibition
73 | CC(OC(=O)c1cc[n+]([O-])cc1)C(=O)Nc1ccc(Cl)cn1 (stereo unspecified) | -4.2% (inactive)
74 | CC(OC(=O)c1ccco1)C(=O)Nc1ccc(Cl)cn1 (stereo unspecified) | 0.78% (inactive)
75 | COC(=O)c1sccc1-n1cccc1C(=O)C(=O)N1CCCC1 | 0.85% (inactive)
76 | CCOCc1cnc(C)nc1NCC(=O)c1c(C)[nH]c2ccc(OC)cc12 | -0.42% (inactive)
77 | COc1cc2c(C(=O)N3CCN(c4cccc(Cl)c4)CC3)cn(C)c(=O)c2cc1OC | -1.4% (inactive)
78 | CCn1cc(C(=O)N2CCN(c3cccc(Cl)c3)CC2)c2cc(OC)c(OC)cc2c1=O | -2.64% (inactive)
79 | O=C(O)CCC(=O)NNC(=O)CCC1CCCCC1 | 0.82% (inactive)
80 | CCOC(=O)c1c(NC(=O)OC)sc(C(=O)N(CC)CC)c1C | 10.1% (inactive)
81 | CCN(CC)C(=O)c1[nH]cnc1C(=O)NCc1ccc(CNC(=O)OC(C)(C)C)cc1 | -4.15% (inactive)
82 | Cc1oc2nc(SCC(=O)NC3CCCCC3)nc(N)c2c1C | 3.18% (inactive)
83 | COc1cccc(CC2(CO)CCCN(Cc3ccc(C)s3)C2)c1 (stereo unspecified) | 1.24% (inactive)
84 | COc1cccc(CC2(CO)CCCN(Cc3cc4ccccc4[nH]3)C2)c1 (stereo unspecified) | 10.5% (inactive)
85 | COc1ccccc1CCNC(=O)CCSc1nc(-c2ccco2)cc(C(F)(F)F)n1 | -1.55% (inactive)
86 | CCCN=Cc1sc2ccc(OCC)cc2c1O | -4.1% (inactive)
87 | Cc1cccc(NC(=O)/C(C#N)=C\c2cccnc2)c1 | -10.8% (inactive)
88 | COc1cc2nc(CN3CC=C(c4ccccc4)CC3)[nH]c(=O)c2cc1OC | 3.16% (inactive)
89 | NC(=O)C1CCN(Cc2nc3cc(C(F)(F)F)ccc3c(=O)[nH]2)CC1 | 2.7% (inactive)
90 | COc1ccc(CCNC(=O)CCNS(=O)(=O)c2cccc3nonc23)cc1OC | 2.46% (inactive)
91 | COC(=O)/C=C1/S/C(=N/NC(=O)c2ccccc2)NC1=O | -1.82% (inactive)
92 | O=C(CN1CCCCC1)N/N=C/c1ccccc1OCc1ccccc1 | -1.99% (inactive)
93 | Cn1c(=O)c2c(ncn2CC(=O)Nc2ccccc2Sc2ccccc2)n(C)c1=O | -2.88% (inactive)
94 | CN(C)C(=O)c1cc(C(=O)c2ccc(F)cc2C(F)(F)F)c[nH]1 | -3.23% (inactive)
95 | c1ccc(-n2nnnc2SCCCSc2nc3ccccc3s2)cc1 | -4.17% (inactive)
96 | CCSc1nnnn1-c1ccccc1 | 3.88% (inactive)

— PubChem BioAssay AID449762 (Southern Research Specialized Biocontainment Screening …, 2010)
